Targets with a hit are over-represented here; the source holds about 7,900 in all. About 0.6% of all pairs of compound and target were hits.
What follows are targets tested with COc1cccc2cc(-c3nc([C@H]4CC[C@H](C(=O)O)CC4)n4ncnc(N)c34)[nH]c12 (assay: log2 fold change, soluble protein after heating vs DMSO (PISA); higher = thermal stabilisation; K562 cells, 10 uM, 30 min; active = over 0.2 and 3.5 SD of the protein, either way, in both replicates (recomputed)).
Procedure, shortened: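 K562 cells at 2×10^6 cells/mL were exposed to 10 μM compound for 30 min, then aliquots were heated for 3 min across 48°C-58°C, pooled, and extracted in PBS containing 0.5% NP-40 at 4°C. The supernatant after 21,000xg for 90 min was taken as soluble protein and measured by TMTpro 16plex LC-MS/MS with channel sums equalised. Thermal stability is reported relative to control samples, with values from duplicates. Fold changes are given on a log2 scale.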

UniProt Q16537, sequence (Q16537 whole entry, looked up): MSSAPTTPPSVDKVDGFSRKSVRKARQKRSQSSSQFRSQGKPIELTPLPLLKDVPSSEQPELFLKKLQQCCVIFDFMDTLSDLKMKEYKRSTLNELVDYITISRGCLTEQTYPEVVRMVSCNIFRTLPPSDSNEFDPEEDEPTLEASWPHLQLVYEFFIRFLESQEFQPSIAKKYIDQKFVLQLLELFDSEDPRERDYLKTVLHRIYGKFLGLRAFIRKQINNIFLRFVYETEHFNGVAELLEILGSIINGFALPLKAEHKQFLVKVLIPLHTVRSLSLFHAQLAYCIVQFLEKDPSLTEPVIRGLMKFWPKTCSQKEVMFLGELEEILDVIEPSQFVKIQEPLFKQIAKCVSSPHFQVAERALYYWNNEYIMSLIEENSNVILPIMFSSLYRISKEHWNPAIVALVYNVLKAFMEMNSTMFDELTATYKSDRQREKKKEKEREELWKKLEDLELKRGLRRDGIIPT
UniProt P31321, sequence (P31321 whole entry, looked up): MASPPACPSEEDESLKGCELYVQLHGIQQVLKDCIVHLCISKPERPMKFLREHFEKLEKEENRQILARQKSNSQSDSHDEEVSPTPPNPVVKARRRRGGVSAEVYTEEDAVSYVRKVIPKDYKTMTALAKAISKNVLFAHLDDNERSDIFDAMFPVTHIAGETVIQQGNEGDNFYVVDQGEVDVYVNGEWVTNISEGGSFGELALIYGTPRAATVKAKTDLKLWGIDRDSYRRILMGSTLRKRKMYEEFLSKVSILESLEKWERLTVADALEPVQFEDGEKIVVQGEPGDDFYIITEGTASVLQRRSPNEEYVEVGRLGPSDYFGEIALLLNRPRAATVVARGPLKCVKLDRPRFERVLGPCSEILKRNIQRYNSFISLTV
UniProt Q9Y5Y5, sequence (Q9Y5Y5 whole entry, looked up): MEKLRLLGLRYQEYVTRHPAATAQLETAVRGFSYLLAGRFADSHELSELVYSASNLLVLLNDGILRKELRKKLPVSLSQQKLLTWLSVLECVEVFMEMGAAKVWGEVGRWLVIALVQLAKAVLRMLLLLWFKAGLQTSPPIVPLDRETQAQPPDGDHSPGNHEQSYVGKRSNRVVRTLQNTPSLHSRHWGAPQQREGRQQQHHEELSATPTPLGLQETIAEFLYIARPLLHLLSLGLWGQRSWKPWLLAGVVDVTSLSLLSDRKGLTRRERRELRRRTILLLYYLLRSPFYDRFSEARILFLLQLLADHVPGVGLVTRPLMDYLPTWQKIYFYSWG
UniProt O75340, sequence (O75340 whole entry, looked up): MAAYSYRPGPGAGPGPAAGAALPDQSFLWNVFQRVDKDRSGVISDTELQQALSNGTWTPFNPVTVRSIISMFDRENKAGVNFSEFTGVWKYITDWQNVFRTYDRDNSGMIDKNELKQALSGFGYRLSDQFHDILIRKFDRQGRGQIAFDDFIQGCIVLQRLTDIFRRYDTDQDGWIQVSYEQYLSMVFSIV
UniProt Q9Y2Y1, sequence (Q9Y2Y1 whole entry, looked up): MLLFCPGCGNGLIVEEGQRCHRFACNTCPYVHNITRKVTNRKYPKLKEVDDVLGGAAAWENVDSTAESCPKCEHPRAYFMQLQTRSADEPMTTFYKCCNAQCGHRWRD
UniProt Q8IZL8, sequence (Q8IZL8 whole entry, looked up): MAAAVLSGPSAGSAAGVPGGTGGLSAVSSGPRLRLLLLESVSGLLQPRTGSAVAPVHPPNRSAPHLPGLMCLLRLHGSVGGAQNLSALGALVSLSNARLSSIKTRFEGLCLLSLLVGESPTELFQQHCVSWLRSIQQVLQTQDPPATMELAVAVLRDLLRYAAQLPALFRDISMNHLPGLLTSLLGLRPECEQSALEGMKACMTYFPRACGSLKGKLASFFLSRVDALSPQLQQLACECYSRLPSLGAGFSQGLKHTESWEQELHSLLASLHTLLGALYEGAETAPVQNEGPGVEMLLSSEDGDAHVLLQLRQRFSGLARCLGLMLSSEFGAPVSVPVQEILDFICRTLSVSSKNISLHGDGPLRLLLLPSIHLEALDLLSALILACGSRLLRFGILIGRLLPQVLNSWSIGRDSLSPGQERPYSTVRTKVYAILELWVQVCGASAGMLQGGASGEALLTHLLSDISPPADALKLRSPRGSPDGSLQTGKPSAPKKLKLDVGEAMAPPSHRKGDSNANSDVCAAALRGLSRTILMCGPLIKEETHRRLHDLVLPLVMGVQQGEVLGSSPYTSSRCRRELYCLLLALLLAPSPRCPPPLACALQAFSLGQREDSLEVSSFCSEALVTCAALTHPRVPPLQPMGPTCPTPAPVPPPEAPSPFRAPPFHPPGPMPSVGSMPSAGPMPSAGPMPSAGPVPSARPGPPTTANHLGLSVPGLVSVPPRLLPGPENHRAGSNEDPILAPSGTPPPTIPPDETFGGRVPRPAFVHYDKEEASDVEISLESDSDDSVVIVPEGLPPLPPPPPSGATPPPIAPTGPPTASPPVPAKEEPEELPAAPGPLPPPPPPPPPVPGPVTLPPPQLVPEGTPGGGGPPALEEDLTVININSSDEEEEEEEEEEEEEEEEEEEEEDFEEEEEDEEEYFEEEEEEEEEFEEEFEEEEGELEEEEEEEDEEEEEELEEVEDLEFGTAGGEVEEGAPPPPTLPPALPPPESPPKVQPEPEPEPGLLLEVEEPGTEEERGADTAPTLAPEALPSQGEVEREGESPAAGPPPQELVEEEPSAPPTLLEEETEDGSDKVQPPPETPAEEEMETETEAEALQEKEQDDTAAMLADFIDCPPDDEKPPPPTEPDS
UniProt Q9BRX2, sequence (Q9BRX2 whole entry, looked up): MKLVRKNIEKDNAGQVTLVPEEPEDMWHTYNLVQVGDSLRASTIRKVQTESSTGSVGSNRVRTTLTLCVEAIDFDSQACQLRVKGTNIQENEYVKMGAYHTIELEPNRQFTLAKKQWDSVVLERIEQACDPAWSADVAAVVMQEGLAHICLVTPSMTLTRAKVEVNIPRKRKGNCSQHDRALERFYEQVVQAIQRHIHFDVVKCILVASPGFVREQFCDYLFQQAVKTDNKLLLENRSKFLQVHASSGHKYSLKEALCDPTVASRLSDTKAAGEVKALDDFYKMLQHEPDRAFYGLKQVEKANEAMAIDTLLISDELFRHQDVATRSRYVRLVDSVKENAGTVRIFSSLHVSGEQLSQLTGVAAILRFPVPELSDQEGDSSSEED
UniProt Q16512, sequence (Q16512 whole entry, looked up): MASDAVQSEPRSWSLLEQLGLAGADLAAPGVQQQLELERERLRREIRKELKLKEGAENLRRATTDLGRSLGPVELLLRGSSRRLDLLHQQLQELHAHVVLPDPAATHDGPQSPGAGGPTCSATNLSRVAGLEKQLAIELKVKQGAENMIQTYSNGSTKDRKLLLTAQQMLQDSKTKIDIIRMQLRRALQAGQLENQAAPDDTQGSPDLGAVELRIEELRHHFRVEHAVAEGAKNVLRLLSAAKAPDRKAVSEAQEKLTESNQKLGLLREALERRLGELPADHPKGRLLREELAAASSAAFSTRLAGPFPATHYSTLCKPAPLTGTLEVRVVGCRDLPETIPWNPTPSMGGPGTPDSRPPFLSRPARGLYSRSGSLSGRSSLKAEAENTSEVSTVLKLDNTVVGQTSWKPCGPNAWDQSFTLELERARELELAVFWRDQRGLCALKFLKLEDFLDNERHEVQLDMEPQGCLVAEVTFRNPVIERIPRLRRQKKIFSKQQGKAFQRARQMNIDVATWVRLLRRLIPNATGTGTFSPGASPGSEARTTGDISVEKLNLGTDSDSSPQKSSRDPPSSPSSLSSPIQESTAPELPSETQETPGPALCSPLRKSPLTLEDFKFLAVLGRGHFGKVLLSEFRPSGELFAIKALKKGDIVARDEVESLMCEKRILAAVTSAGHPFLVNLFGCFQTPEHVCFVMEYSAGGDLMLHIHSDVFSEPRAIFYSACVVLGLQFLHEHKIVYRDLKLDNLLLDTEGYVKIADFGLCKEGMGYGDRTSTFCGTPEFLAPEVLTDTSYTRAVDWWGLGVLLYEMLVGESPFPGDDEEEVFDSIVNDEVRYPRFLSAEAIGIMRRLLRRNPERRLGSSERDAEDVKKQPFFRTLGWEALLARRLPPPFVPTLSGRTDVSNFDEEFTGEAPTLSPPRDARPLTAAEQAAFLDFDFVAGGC
UniProt Q9BTU6, sequence (Q9BTU6 whole entry, looked up): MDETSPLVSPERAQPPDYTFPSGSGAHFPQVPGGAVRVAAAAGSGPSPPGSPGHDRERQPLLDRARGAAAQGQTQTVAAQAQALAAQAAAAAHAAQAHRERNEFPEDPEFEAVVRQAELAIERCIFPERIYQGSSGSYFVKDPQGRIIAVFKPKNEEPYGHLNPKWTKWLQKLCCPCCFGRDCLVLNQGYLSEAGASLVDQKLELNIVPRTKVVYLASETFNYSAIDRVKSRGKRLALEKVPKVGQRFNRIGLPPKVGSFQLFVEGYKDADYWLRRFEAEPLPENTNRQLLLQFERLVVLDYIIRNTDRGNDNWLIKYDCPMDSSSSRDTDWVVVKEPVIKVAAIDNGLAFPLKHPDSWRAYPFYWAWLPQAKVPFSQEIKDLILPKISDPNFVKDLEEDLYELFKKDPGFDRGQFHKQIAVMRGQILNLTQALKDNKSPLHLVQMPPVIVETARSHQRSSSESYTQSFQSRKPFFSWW
UniProt O00625, sequence (O00625 whole entry, looked up): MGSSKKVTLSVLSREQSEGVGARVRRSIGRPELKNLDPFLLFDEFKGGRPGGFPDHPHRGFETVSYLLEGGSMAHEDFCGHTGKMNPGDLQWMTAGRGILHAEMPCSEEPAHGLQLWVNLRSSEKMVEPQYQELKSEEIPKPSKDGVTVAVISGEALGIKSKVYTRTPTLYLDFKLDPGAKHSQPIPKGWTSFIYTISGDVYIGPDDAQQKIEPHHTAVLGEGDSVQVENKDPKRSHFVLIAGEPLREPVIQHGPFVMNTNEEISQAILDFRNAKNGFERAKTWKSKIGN
UniProt Q9Y244, sequence (Q9Y244 whole entry, looked up): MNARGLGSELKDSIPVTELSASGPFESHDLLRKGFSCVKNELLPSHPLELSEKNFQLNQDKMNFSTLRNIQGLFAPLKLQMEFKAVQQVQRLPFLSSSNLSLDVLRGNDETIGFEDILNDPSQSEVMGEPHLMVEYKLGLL

log2 fold change, inactive:
PDCD6 (UniProt O75340) 0.013
PRKAR1B (UniProt P31321) -0.162
PPP4R3B (UniProt Q5MIZ7) -0.034
PUF60 (UniProt Q9UHX1) 0.008
PISD (UniProt Q9UG56) 0.012
PJA2 (UniProt O43164) 0.001
PECAM1 (UniProt P16284) 0.063
PTTG1 (UniProt O95997) -0.058
PIK3C3 (UniProt Q8NEB9) 0.007
PARN (UniProt O95453) 0.04
POMP (UniProt Q9Y244) -0.03
POLR3K (UniProt Q9Y2Y1) 0.044
PPT1 (UniProt P50897) 0.074
PTDSS1 (UniProt P48651) -0.012
PPT2 isoform 3 (UniProt Q9UMR5) 0.093
PIK3R1 (UniProt P27986) 0.014
PIR (UniProt O00625) 0.011
PRKCB isoform 2 (UniProt P05771) -0.036
POP1 (UniProt Q99575) 0.021
PLBD1 (UniProt Q6P4A8) 0.048
PEX7 (UniProt O00628) 0.072
PSMC6 (UniProt P62333) -0.057
PDCD2L (UniProt Q9BRP1) -0.018
PRKCA (UniProt P17252) 0.017
PPP2R5E (UniProt Q16537) 0.033
PRPF38A (UniProt Q8NAV1) 0.002
PNPLA8 (UniProt Q9NP80) 0.047
PSMB4 (UniProt P28070) 0.005
PHKA1 (UniProt P46020) 0.034
PKN1 isoform 2 (UniProt Q16512) -0.044
PEX16 isoform 2 (UniProt Q9Y5Y5) 0.193
PELO (UniProt Q9BRX2) 0.001
PSMC2 (UniProt P35998) -0.05
PCNT (UniProt O95613) 0.257
PELP1 (UniProt Q8IZL8) 0.042
PI4K2A (UniProt Q9BTU6) 0.005
POLR3B (UniProt Q9NW08) -0.135
